Legend:
[1] = molecular target: T1, Ephrin type-B receptor 2 (Homo sapiens) (UniProt P29323); conditions: at 1 µM
T1 sequence (whole entry): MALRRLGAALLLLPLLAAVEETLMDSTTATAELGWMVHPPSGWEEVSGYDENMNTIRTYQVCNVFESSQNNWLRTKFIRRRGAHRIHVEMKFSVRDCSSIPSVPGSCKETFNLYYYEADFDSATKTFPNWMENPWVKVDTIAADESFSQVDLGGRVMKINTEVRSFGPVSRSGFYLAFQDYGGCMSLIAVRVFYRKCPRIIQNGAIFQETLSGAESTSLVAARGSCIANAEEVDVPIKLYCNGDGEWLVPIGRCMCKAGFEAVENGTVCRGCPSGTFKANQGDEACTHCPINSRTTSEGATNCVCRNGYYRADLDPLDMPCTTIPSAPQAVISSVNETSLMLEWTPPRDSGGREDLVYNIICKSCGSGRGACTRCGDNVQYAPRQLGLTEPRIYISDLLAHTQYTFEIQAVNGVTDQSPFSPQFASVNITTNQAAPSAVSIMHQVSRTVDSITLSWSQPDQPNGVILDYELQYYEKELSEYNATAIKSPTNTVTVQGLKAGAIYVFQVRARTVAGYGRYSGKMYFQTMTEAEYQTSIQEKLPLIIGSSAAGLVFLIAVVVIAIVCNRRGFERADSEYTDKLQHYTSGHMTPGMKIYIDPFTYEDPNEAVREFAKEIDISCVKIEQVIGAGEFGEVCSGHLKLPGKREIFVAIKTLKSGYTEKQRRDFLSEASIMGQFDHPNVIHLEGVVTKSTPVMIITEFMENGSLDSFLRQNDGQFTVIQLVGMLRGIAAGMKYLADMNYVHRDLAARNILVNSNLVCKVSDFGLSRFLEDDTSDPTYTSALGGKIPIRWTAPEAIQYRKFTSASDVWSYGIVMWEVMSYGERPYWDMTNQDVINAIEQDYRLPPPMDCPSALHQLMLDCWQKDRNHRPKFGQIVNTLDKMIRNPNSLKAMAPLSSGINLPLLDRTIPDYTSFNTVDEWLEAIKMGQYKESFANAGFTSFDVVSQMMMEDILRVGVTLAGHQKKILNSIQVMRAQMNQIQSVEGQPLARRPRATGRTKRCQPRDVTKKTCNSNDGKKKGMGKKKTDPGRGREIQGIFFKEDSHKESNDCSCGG

[2] = molecular target: T2, Ephrin type-B receptor 3 (Homo sapiens) (UniProt P54753); conditions: at 0.1 µM
T2 sequence (whole entry): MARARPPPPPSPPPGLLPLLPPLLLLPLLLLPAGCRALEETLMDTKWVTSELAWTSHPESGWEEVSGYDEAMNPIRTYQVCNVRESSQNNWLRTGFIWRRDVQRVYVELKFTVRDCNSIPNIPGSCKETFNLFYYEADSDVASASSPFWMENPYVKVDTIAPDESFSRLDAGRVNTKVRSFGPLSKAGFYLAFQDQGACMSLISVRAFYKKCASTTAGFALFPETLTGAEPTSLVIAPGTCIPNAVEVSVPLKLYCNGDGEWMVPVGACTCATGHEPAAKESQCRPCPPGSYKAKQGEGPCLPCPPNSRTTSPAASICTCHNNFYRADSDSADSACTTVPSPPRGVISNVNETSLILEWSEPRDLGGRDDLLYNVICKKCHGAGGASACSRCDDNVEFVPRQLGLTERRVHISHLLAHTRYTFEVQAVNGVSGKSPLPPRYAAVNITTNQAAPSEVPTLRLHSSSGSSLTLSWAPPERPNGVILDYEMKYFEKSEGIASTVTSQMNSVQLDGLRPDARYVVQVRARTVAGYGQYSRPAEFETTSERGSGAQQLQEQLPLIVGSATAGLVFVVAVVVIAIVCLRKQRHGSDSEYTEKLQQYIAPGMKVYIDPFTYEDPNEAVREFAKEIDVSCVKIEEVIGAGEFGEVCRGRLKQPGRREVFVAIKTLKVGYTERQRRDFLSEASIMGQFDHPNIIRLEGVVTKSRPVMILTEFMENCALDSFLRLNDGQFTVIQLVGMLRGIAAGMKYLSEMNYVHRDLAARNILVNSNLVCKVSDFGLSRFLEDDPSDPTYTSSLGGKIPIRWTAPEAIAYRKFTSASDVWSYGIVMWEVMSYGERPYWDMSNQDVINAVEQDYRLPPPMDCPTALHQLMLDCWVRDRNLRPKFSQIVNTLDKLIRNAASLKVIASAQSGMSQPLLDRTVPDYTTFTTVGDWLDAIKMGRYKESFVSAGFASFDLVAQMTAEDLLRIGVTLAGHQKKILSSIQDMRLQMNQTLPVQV

[3] = molecular target: T2, Ephrin type-B receptor 3 (Homo sapiens); conditions: at 1 µM
[4] = molecular target: T3, Ephrin type-B receptor 4 (Homo sapiens) (UniProt P54760); conditions: at 0.1 µM
T3 sequence (whole entry): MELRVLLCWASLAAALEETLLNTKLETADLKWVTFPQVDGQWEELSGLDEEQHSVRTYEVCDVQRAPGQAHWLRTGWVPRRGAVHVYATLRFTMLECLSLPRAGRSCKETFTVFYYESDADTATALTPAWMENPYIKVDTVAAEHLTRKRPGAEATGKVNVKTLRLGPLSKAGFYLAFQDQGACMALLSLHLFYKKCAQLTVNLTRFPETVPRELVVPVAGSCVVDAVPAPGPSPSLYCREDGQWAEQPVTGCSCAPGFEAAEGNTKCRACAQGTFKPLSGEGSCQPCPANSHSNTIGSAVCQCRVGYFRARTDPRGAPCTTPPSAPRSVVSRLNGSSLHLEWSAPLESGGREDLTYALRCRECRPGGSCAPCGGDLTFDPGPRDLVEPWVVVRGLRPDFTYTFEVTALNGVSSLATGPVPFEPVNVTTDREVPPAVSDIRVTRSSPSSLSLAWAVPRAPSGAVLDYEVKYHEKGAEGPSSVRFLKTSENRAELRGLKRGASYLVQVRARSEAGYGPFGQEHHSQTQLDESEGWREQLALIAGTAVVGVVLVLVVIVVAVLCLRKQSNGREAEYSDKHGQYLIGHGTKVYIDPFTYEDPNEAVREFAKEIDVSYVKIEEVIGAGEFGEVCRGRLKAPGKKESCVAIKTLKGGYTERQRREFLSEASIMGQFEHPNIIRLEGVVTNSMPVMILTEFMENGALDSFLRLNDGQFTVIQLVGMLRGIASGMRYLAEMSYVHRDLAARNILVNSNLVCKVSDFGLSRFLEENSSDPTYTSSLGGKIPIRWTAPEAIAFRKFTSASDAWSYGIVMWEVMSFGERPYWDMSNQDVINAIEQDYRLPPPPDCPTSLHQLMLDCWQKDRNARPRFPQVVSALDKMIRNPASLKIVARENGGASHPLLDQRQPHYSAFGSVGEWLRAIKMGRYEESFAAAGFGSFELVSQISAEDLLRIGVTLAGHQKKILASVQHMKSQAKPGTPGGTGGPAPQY

[5] = molecular target: T3, Ephrin type-B receptor 4 (Homo sapiens); conditions: at 1 µM
[6] = molecular target: Receptor tyrosine-protein kinase erbB-2 (Homo sapiens) (UniProt P04626); conditions: at 0.1 µM
Receptor tyrosine-protein kinase erbB-2 (Homo sapiens), sequence (P04626 whole entry): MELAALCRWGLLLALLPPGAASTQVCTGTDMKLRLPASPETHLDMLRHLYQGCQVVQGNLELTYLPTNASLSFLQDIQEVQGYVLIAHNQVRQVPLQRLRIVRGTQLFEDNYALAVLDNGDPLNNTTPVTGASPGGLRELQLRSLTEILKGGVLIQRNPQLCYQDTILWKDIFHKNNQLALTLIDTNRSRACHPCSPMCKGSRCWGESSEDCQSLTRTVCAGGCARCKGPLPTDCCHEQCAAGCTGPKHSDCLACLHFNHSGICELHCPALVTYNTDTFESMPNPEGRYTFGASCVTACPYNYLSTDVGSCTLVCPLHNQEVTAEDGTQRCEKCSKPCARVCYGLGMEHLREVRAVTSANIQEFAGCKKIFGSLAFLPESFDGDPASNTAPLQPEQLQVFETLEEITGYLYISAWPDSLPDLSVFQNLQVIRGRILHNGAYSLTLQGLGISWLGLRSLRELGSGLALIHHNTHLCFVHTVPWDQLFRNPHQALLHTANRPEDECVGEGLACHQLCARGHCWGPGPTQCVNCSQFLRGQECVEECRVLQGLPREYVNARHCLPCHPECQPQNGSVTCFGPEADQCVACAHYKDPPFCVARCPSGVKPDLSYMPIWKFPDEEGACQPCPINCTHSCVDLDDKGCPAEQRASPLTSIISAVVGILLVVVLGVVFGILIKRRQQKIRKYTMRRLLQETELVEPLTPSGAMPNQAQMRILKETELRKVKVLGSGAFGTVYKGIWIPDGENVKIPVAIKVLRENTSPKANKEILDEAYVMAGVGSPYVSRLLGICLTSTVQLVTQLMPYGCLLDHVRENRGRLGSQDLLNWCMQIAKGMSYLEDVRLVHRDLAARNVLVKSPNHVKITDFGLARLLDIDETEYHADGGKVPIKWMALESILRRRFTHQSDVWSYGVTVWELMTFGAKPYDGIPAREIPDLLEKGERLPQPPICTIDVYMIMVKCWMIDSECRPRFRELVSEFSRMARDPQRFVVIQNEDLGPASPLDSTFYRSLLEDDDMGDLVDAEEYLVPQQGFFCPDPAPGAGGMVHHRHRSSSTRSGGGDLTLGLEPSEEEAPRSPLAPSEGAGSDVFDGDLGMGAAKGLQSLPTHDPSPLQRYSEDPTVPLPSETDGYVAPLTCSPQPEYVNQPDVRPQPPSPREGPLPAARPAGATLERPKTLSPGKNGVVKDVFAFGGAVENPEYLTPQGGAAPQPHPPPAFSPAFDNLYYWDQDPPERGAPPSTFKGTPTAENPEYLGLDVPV

[7] = molecular target: Receptor tyrosine-protein kinase erbB-2 (Homo sapiens) (UniProt P04626); conditions: at 1 µM
[8] = molecular target: Receptor tyrosine-protein kinase erbB-4 (Homo sapiens) (UniProt Q15303); conditions: at 0.1 µM
[9] = molecular target: Receptor tyrosine-protein kinase erbB-4 (Homo sapiens) (UniProt Q15303); conditions: at 1 µM
[10] = molecular target: Tyrosine-protein kinase Fer (Homo sapiens) (UniProt P16591); conditions: at 0.1 µM
Tyrosine-protein kinase Fer (Homo sapiens), sequence (P16591 whole entry, looked up): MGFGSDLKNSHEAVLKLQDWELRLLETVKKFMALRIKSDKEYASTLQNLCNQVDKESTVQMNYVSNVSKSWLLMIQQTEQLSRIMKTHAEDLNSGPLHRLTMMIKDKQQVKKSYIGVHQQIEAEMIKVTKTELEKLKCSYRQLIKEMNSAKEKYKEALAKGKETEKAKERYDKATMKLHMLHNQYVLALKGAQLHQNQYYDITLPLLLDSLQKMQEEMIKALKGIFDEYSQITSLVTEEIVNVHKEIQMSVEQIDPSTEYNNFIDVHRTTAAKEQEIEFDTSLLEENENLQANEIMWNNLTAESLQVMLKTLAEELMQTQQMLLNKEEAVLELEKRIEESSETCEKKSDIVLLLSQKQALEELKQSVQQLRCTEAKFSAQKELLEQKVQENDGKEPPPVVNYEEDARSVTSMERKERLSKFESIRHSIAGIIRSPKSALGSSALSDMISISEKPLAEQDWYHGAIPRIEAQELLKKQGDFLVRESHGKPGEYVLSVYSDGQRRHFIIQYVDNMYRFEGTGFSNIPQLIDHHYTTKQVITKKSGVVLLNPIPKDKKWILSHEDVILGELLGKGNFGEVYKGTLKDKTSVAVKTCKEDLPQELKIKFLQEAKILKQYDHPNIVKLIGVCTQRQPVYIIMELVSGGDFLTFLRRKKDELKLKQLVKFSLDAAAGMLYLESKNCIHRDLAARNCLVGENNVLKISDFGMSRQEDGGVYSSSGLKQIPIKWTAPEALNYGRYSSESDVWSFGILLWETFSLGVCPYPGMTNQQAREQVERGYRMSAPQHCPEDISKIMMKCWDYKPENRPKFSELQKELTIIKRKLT

[11] = molecular target: Tyrosine-protein kinase Fer (Homo sapiens) (UniProt P16591); conditions: at 1 µM
[12] = molecular target: Tyrosine-protein kinase Fes/Fps (Homo sapiens) (UniProt P07332); conditions: at 0.1 µM
Tyrosine-protein kinase Fes/Fps (Homo sapiens), sequence (P07332 whole entry): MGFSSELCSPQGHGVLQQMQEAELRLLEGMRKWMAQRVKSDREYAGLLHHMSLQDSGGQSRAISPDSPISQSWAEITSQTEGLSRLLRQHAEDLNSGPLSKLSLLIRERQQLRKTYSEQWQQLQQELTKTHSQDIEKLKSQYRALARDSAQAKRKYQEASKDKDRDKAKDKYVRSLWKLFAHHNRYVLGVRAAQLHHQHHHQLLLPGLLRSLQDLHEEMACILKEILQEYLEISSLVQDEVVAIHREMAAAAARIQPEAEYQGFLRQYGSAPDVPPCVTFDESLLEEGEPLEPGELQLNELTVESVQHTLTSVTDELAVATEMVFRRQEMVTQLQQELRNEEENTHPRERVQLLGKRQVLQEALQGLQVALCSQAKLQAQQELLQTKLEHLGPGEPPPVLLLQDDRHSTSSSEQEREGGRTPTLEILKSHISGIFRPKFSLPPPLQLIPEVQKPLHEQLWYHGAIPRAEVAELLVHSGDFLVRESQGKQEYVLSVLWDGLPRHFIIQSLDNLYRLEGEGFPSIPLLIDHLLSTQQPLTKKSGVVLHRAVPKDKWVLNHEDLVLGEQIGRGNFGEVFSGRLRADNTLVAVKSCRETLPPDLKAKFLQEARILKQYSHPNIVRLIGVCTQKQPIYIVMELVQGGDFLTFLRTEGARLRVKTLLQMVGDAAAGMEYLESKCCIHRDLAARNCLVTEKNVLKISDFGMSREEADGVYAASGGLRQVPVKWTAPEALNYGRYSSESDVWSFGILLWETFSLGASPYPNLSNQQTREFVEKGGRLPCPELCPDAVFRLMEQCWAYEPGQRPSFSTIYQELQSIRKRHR

[13] = molecular target: Tyrosine-protein kinase Fes/Fps (Homo sapiens) (UniProt P07332); conditions: at 1 µM
[14] = molecular target: Fibroblast growth factor receptor 1 (Homo sapiens) (UniProt P11362); conditions: at 0.1 µM
[15] = molecular target: Fibroblast growth factor receptor 1 (Homo sapiens) (UniProt P11362); conditions: at 1 µM
[16] = molecular target: Fibroblast growth factor receptor 2 (Homo sapiens) (UniProt P21802); conditions: at 0.1 µM
Fibroblast growth factor receptor 2 (Homo sapiens), sequence (P21802 22-821 limits assumed): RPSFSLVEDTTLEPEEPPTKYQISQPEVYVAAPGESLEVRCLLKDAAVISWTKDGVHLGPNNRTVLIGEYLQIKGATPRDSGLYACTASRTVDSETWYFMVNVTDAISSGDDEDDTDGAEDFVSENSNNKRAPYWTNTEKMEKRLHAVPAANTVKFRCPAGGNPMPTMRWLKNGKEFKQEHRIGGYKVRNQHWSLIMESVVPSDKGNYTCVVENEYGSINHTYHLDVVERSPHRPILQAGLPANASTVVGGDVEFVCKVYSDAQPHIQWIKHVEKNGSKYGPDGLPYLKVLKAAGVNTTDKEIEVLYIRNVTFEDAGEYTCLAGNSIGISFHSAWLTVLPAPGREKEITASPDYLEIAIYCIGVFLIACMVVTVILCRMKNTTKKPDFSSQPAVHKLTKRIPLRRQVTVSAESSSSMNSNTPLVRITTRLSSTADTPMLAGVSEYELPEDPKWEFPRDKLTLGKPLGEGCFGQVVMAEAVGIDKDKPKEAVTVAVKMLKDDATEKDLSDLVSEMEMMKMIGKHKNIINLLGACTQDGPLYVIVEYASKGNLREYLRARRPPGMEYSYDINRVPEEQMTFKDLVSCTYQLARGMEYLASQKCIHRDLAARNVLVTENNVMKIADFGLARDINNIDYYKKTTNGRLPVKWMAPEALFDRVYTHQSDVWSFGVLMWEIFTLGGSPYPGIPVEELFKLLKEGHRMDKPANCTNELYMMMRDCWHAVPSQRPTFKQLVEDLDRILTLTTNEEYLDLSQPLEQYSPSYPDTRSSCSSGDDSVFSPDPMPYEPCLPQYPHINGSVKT

[17] = molecular target: Fibroblast growth factor receptor 2 (Homo sapiens) (UniProt P21802); conditions: at 1 µM
[18] = molecular target: Fibroblast growth factor receptor 3 (Homo sapiens) (UniProt P22607); conditions: at 0.1 µM
Fibroblast growth factor receptor 3 (Homo sapiens), sequence (P22607 23-806 limits assumed): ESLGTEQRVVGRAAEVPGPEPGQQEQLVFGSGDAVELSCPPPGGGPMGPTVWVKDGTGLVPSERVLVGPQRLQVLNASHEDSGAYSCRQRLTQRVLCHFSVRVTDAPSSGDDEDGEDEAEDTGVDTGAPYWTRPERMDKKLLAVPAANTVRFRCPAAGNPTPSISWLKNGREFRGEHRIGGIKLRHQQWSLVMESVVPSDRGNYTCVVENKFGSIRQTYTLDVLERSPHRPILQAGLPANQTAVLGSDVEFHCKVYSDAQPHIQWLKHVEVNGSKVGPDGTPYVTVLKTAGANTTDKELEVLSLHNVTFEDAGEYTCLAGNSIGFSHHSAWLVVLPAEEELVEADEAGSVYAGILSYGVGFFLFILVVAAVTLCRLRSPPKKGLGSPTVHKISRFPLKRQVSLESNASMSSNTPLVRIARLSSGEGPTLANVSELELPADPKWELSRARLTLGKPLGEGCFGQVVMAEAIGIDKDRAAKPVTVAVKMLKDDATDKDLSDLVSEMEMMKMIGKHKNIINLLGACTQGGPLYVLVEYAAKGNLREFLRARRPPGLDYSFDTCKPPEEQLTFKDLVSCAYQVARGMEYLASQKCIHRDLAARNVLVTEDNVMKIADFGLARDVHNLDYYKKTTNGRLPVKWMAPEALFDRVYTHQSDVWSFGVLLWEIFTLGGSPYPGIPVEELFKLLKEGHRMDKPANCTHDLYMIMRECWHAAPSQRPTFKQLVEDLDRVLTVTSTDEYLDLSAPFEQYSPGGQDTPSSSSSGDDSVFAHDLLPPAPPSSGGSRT

[19] = molecular target: Fibroblast growth factor receptor 3 (Homo sapiens) (UniProt P22607); conditions: at 1 µM
[20] = molecular target: Fibroblast growth factor receptor 4 (Homo sapiens) (UniProt P22455); conditions: at 0.1 µM;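 also: values are mean percent inhibition of FGFR4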

**Q.** How did the inhibition [1] turn out when O=C(Nc1n[nH]c2nc(-c3ccco3)c(Br)cc12)C1CC1 was run?
**A.** 5.48%

**Q.** And the inhibition [2]?
**A.** 4.64%

**Q.** And the inhibition [3]?
**A.** 3.95%

**Q.** What about the inhibition [4] of the same molecule?
**A.** 2.69%

**Q.** And the inhibition [5]?
**A.** 3.48%

**Q.** What about the inhibition [6] of the same molecule?
**A.** 1.49%

**Q.** What about the inhibition [7] of the same molecule?
**A.** -3.9%

**Q.** And the inhibition [8]?
**A.** 10.1%

**Q.** What about the inhibition [9] of the same molecule?
**A.** 15.8%

**Q.** What about the inhibition [10] of the same molecule?
**A.** 1.93%

**Q.** And the inhibition [11]?
**A.** 0.63%

**Q.** And the inhibition [12]?
**A.** 2.91%

**Q.** What about the inhibition [13] of the same molecule?
**A.** 3.27%

**Q.** What about the inhibition [14] of the same molecule?
**A.** 1.76%

**Q.** What about the inhibition [15] of the same molecule?
**A.** 5.28%

**Q.** And the inhibition [16]?
**A.** 2.01%

**Q.** What about the inhibition [17] of the same molecule?
**A.** 7.9%

**Q.** And the inhibition [18]?
**A.** 6.29%

**Q.** And the inhibition [19]?
**A.** 7.26%

**Q.** What about the inhibition [20] of the same molecule?
**A.** -0.77%

**Q.** How did the inhibition [1] turn out when NC(=O)c1cccc(Nc2nccc(Nc3cccc4[nH]ncc34)n2)c1 was run?
**A.** 77.8%

**Q.** And the inhibition [2]?
**A.** -3.41%

**Q.** And the inhibition [3]?
**A.** 4.33%

**Q.** What about the inhibition [4] of the same molecule?
**A.** 22.2%

**Q.** And the inhibition [5]?
**A.** 72.1%

**Q.** And the inhibition [6]?
**A.** -4.62%

**Q.** And the inhibition [7]?
**A.** 2.08%

**Q.** And the inhibition [8]?
**A.** -6.41%

**Q.** What about the inhibition [9] of the same molecule?
**A.** -1.88%

**Q.** And the inhibition [10]?
**A.** 3.13%

**Q.** And the inhibition [11]?
**A.** 21.9%

**Q.** And the inhibition [12]?
**A.** -2.33%

**Q.** And the inhibition [13]?
**A.** 10.9%

**Q.** And the inhibition [14]?
**A.** -5.24%

**Q.** What about the inhibition [15] of the same molecule?
**A.** 9.11%

**Q.** What about the inhibition [16] of the same molecule?
**A.** -1.94%

**Q.** What about the inhibition [17] of the same molecule?
**A.** 13.1%

**Q.** What about the inhibition [18] of the same molecule?
**A.** -3.38%

**Q.** What about the inhibition [19] of the same molecule?
**A.** 4.68%

**Q.** What about the inhibition [20] of the same molecule?
**A.** 1.28%

**Q.** Which results are given for CS(=O)(=O)CCN(CC#N)Cc1ccc(-c2ccc3ncnc(Nc4ccc(OCc5cccc(F)c5)c(Cl)c4)c3c2)o1?
**A.** inhibition [1]: 4.79%; inhibition [2]: -1.45%; inhibition [3]: -0.8%; inhibition [4]: -2.59%; inhibition [5]: -3.31%; inhibition [6]: 12.4%; inhibition [7]: 66.7%; inhibition [8]: 33.6%; inhibition [9]: 73.8%; inhibition [10]: -0.11%; inhibition [11]: 1.14%; inhibition [12]: 0.82%; inhibition [13]: 0.27%; inhibition [14]: -3.34%; inhibition [15]: -4.3%; inhibition [16]: -1.21%; inhibition [17]: -2.13%; inhibition [18]: -1.19%; inhibition [19]: -0.34%; inhibition [20]: 0.11%

**Q.** With CS(=O)(=O)Nc1ccc(N/C=C2\C(=O)Nc3ccccc32)cc1 as the molecule, how does the inhibition [1] read?
**A.** 0.55%

**Q.** And the inhibition [2]?
**A.** -5.53%

**Q.** And the inhibition [3]?
**A.** -3.88%

**Q.** What about the inhibition [4] of the same molecule?
**A.** 0.19%

**Q.** And the inhibition [5]?
**A.** -0.64%

**Q.** What about the inhibition [6] of the same molecule?
**A.** -3.57%

**Q.** And the inhibition [7]?
**A.** -1.76%

**Q.** And the inhibition [9]?
**A.** -9.44%

**Q.** And the inhibition [10]?
**A.** 1.8%

**Q.** And the inhibition [11]?
**A.** 5.06%

**Q.** What about the inhibition [12] of the same molecule?
**A.** -2.08%

**Q.** What about the inhibition [13] of the same molecule?
**A.** -1.95%

**Q.** What about the inhibition [14] of the same molecule?
**A.** -1.9%

**Q.** And the inhibition [15]?
**A.** 5.82%

**Q.** And the inhibition [16]?
**A.** 1.04%

**Q.** What about the inhibition [17] of the same molecule?
**A.** 27.1%

**Q.** What about the inhibition [18] of the same molecule?
**A.** 1.57%

**Q.** What about the inhibition [19] of the same molecule?
**A.** 25.5%

**Q.** And the inhibition [20]?
**A.** 2.33%

**Q.** What does the source list for COc1cc2ncn(-c3cc(OCc4ccccc4Cl)c(C(N)=O)s3)c2cc1OC?
**A.** inhibition [1]: 7.08%; inhibition [2]: 2.15%; inhibition [3]: 1.6%; inhibition [4]: 0.55%; inhibition [5]: 3.38%; inhibition [6]: -1%; inhibition [7]: 2.47%; inhibition [8]: -1.93%; inhibition [9]: 9.17%; inhibition [10]: 2.47%; inhibition [11]: 8.52%; inhibition [12]: -0.24%; inhibition [13]: 0.38%; inhibition [14]: 3.46%; inhibition [15]: 8.43%; inhibition [17]: 13.2%; inhibition [18]: 4.37%; inhibition [19]: 13.2%; inhibition [20]: -5.86%
